Mtb betalactam – beta-lactam sensitization of Mtb H37Rv. M. tuberculosis H37Rv growth with meropenem, percent inhibition. actives 0.27% (n = 330,000). inhibition, % at 25 µM. AID 434955; call rule not given here;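 also: growth measured after seven days incubation then overnight dye step; 0% = bacteria only wells and 100% = bacteria with antibiotic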
UGM FP inh – Mtb UDP-galactopyranose mutase inhibition. P9WIQ1. purified UGM, fluorescence polarization probe displacement. inhibition, % at 10 µM. actives 0.06% (n = 320,000). AID 504406; in the data active = inhibition above about 10%, passing the limit was not always enough
Target sequence (P9WIQ1 whole entry, looked up): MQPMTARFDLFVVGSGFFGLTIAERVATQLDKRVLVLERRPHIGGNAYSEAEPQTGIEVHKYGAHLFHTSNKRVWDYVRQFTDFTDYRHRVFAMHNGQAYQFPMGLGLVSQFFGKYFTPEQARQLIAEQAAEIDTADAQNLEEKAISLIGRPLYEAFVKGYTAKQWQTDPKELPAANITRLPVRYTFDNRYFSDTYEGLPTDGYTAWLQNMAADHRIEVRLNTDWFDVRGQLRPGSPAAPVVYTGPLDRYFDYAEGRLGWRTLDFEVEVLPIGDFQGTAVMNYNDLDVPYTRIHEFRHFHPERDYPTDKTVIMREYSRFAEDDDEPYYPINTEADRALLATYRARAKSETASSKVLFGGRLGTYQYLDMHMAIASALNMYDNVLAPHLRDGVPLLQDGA
Rv3671c protease – Rv3671c (M. tuberculosis) protease inhibition | P9WHR9 | inhibition, % at 5.96 µM | actives 0.048% (n = 320,000) | AID 2606; in the data active = inhibition above about 38%;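 also: extracellular domain of Rv3671c used as enzyme; 0% = enzyme with DMSO and 100% = no enzyme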
GDH-TPI counter – inhibits GDH-TPI coupling enzymes, artifact for Mtb FBA screen. inhibition, % at 4.8 µM. GDH-TPI coupled enzyme counterscreen, NADH absorbance. actives 1.2% (n = 360,000); in the data active = inhibition above about 30%;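 also: 0% = DMSO wells and 100% = wells lacking the enzyme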
FBA Mtb inh – Mtb fructose-bisphosphate aldolase inhibition; P9WQA3; purified M. tuberculosis FBA, fluorescence read-out; inhibition, % at 1 µM; actives 2.3% (n = 360,000); AID 588726; in the data active = inhibition above about 27%;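 also: 0% = vehicle and 100% = reference inhibitor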
Numbers without * were called inactive; . = no result shown; + = active, no number. Sampled rows, rich in hits. Any-hit rate of the full collection: about 3.5%.

SMILES	Mtb betalactam	UGM FP inh	Rv3671c protease	GDH-TPI counter	FBA Mtb inh
O=C(Nc1ccc2c(c1)OCO2)c1cccs1	1.0	-1.4	8.5	14.1	-0.8
Oc1cccc2cc3cccc(O)c3c(O)c12	3.4	1.4	37.8*	5.3	-3.0
CC(/C=C/c1ccco1)=N/NC(=O)c1ccccc1Cl	10.3	2.7	4.9	32.3*	-0.9
Cc1ccc(-n2ncc3c(NCCCN4CCCC4=O)ncnc32)c(C)c1	-0.4	-1.5	4.6	2.8	2.3
COc1ccc(/C=C/C(=O)Nc2nc(C)c(C(=O)N(C)C)s2)cc1OC	-1.1	1.8	0.5	34.1*	2.2
O=c1cc(-c2ccc3c(c2)OCO3)oc2ccccc12	7.0	2.3	-1.3	39.2*	21.6
CC1(C)Cc2nc(Cl)c(C#N)cc2CO1	1.3	-0.3	4.6	-0.6	-0.1
C/C(=N\NC(=O)CC#N)c1cc2ccc(O)cc2oc1=O	-4.8	2.2	4.5	17.1	+
O=C1CC(C(=O)Nc2ccc(Cl)cc2)S/C(=N\N=C\c2ccco2)N1 (configuration not stated)	-3.7	5.6	-17.4	56.2*	-1.9
O=C(O)c1ccc(N/N=C2/CCCc3ccccc32)cc1	14.4	-0.5	-5.8	79.2*	1.8
Cc1cc(Cl)ccc1OCC(=O)NCCCN1CCOCC1	-9.3	0.2	0.5	-1.3	1.0
CCn1c(SCC(=O)NC2CCCCC2)nnc1-c1cccs1	8.1	-1.6	-2.5	6.4	4.7
Cc1cc(Oc2ccc(C(F)(F)F)cc2[N+](=O)[O-])c2c3c(c(=O)oc2c1)CCC3	6.7	2.6	0.5	4.7	0.6
COc1ccc(Cc2nc3ccc(C(=O)NCC4COCCO4)cc3o2)cc1OC (configuration not stated)	-1.2	1.3	11.9	11.1	0.4
CSCC[C@H](NC(=O)COc1cc2c(c3oc(=O)c(C)c(C)c13)CCC(C)(C)O2)C(=O)O	2.3	-2.1	4.7	9.0	+
Clc1ccc2c(SCC3CO3)c3ccccc3nc2c1 (configuration not stated)	.	.	.	15.1	121.7*
CC(C)(C)c1ccc(S(=O)(=O)NC(=O)C2(C)CCN2C(=O)CC2CCCCC2)cc1 (configuration not stated)	.	.	.	3.5	3.3
Cc1ccc(-c2cn3cccnc3n2)cc1	2.4	-1.1	-3.0	6.9	+
CCCCC(=O)Nc1ccc(C(=O)Nc2ccc(S(=O)(=O)Nc3nccc(C)n3)cc2)cc1	45.6	-1.0	-5.4	8.4	0.4
O=C1C=C(c2cc3ccccc3s2)CCC1	-2.5	3.0	-3.2	34.5*	7.6
CCOc1ccc2nc(NC(=O)c3ccc(C)o3)sc2c1	6.8	6.2	-2.4	49.0*	5.7
Cc1ccc(SCC(=O)Nc2ccc(-c3nnc(-c4ccco4)o3)cc2)cc1	-11.2	-1.3	-10.1	30.7*	1.0
Cc1ccc(C)c(-n2c(C)cc(/C=N/NC(=O)c3c(C)nc4cc(C)ccn34)c2C)c1	-9.8	-3.3	10.3	38.8*	2.0
CC(C)n1c(O)c(N=Nc2ccc(Cl)c(C(=O)O)c2)c2ccccc21	-10.8	-0.1	-7.5	11.7	-17.8
CCOC(=O)c1sc(=S)n(C)c1NC(=O)c1ccccc1Cl	-1.6	-1.4	-11.3	39.5*	0.0
SMILES	Mtb betalactam	UGM FP inh	Rv3671c protease	GDH-TPI counter	FBA Mtb inh
O=C(NCCc1ccc(F)cc1)c1coc(=O)c(Br)c1	-1.4	0.4	5.6	20.6	16.7
COc1ccc(C)cc1NC(=O)CNC(C)C(=O)Nc1cc(Cl)ccc1Cl (configuration not stated)	-2.7	-3.0	7.5	2.9	3.7
CCO[C@@H]1OC(C(=O)NCc2ccccc2)=C[C@H](c2coc3ccccc3c2=O)[C@H]1CCCO	-4.6	1.2	-8.5	-2.5	-2.5
Cn1c(=O)cc(Nc2ccccc2)[nH]c1=O	-1.0	1.4	-5.9	-1.5	-0.2
Cc1ccc(NC(=O)CSc2nnc(C3CC3)n2CC2CCCO2)c(C)c1 (configuration not stated)	-7.2	1.2	2.2	-6.2	-2.5
CC(=O)c1ccc2cc3c(cc2c1)OCO3	.	.	.	15.0	4.2
CCOc1cc(/C=C2/NC(=O)N(CC(=O)Nc3cccc(C)c3)C2=O)ccc1OCC(N)=O	-1.0	-1.4	-15.2	38.2*	2.6
COc1ccc([C@H]2CC(=O)C=C(c3ccc(NC(C)=O)cc3)C2)cc1OC	5.2	2.3	-9.4	36.8*	6.6
CCOC(=O)N1CCN(C(=O)CCSc2ccccc2)CC1	-4.5	0.3	7.4	-2.4	123.4*
CCN(CC)S(=O)(=O)c1cccc(C(=O)OCC(=O)NC(C)c2ccccc2)c1 (configuration not stated)	-2.6	-3.3	1.3	-2.5	1.9
COc1ccc(/C=C2\CCCc3c2nc2ccccc2c3C(=O)O)cc1OC	-7.6	48.4*	2.2	.	.
